Structures can show the parent of a compound that is named as a salt. ± gives the standard deviation.
Experiments:
[1] = system: Jurkat; assay: mean cell size (FSC-A) relative to DMSO control (fraction of control); higher = larger cells; settings: 48 h
Method in brief: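 Jurkat cells seeded at 600 cells/µl were incubated 1 h, then exposed for 48h to the Enzo Screen-Well FDA Approved Drug Library v2.0 at 25µM in 0.9% (v/v) final DMSO. Drugs that cut counts below 20% of controls were diluted 10-fold and retested, down to 25nM. Cell count and mean cell size (forward scatter area) were read on an Accuri C6 flow cytometer, relative to solvent-only controls. Plates held 6-12 controls; values are means of 3 biological replicates.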

[2] = system: Jurkat; assay: cell count relative to DMSO control (fraction of control); higher = more cells (less growth inhibition); settings: 48 h

Structure (SMILES) | mean cell size [1] | cell count [2]
CN(Cc1ccc(C(C)(C)C)cc1)Cc1cccc2ccccc12 [Butenafine·HCl] (concentration: 25 µM) | 0.97 ± 0.031 | 0.793 ± 0.076
COC(=O)[C@H]1[C@H]2C[C@@H]3c4[nH]c5cc(OC)ccc5c4CCN3C[C@H]2C[C@@H](OC(=O)c2cc(OC)c(OC)c(OC)c2)[C@@H]1OC [Reserpine] (concentration: 25 µM) | 0.988 ± 0.025 | 0.616 ± 0.098
CC(CN(C)C)CN1c2ccccc2CCc2ccccc21 (stereo not given) [Trimipramine Maleate] (concentration: 25 µM) | 1.02 ± 0.022 | 0.834 ± 0.056
CCN(CC)CCOC(=O)C1(C2CCCCC2)CCCCC1 [Dicyclomine·HCl] (concentration: 25 µM) | 0.9222 ± 0.0091 | 0.922 ± 0.054
CCc1nn(CCCN2CCN(c3cccc(Cl)c3)CC2)c(=O)n1CCOc1ccccc1 [Nefazodone·HCl] (concentration: 25 µM) | 0.924 ± 0.015 | 0.601 ± 0.02
Cc1nc(Nc2ncc(C(=O)Nc3c(C)cccc3Cl)s2)cc(N2CCN(CCO)CC2)n1 [Dasatinib] (concentration: 2.5 µM) | 0.8161 ± 0.0028 | 1.03 ± 0.063
CC(C)C[C@H](NC(=O)[C@H](Cc1ccccc1)NC(=O)c1cnccn1)B(O)O [Bortezomib] (concentration: 25 nM) | 0.894 ± 0.064 | 0.112 ± 0.11
C[C@]12CCC3=C4CCC(=O)C=C4CC[C@H]3[C@@H]1CC[C@@]2(O)CC#N [Dienogest] (concentration: 25 µM) | 0.963 ± 0.035 | 0.827 ± 0.15
NC1=NCC2c3ccccc3Cc3ccccc3N12 (stereo not given) [Epinastine·HCl] (concentration: 25 µM) | 0.951 ± 0.014 | 1.06 ± 0.077
Nc1nc2ccc(OC(F)(F)F)cc2s1 [Riluzole·HCl] (concentration: 2.5 µM) | 1.01 ± 0.028 | 0.573 ± 0.029
O=C(NCC1CCCCN1)c1cc(OCC(F)(F)F)ccc1OCC(F)(F)F (stereo not given) [Flecainide Acetate] (concentration: 25 µM) | 0.97 ± 0.014 | 0.725 ± 0.033
CO[C@H]1/C=C/O[C@@]2(C)Oc3c(C)c(O)c4c(O)c(c(/C=N/N5CCN(C)CC5)c(O)c4c3C2=O)NC(=O)/C(C)=C\C=C\[C@H](C)[C@H](O)[C@@H](C)[C@@H](O)[C@@H](C)[C@H](OC(C)=O)[C@@H]1C [Rifampin (Rifampicin)] (concentration: 25 µM) | 0.964 ± 0.0034 | 0.765 ± 0.035
O=C(O[C@@H]1C[C@@H]2C[C@H]3C[C@H](C1)N2CC3=O)c1c[nH]c2ccccc12 [Dolasetron] (concentration: 25 µM) | 0.921 ± 0.029 | 0.29 ± 0.053
NCC(=O)CCC(=O)O [Aminolevulinic Acid·HCl] (concentration: 25 µM) | 0.911 ± 0.013 | 0.638 ± 0.08
O=C(O)c1cc(N=Nc2ccc(O)c(C(=O)O)c2)ccc1O [Olsalazine·Na] (concentration: 25 µM) | 0.955 ± 0.036 | 0.611 ± 0.042
Cc1cccn2c(=O)c(-c3nnn[nH]3)cnc12 [Pemirolast Potassium] (concentration: 25 µM) | 0.938 ± 0.024 | 0.756 ± 0.11
CC(=O)OCC(=O)[C@@]1(O)CC[C@H]2[C@@H]3CCC4=CC(=O)CC[C@]4(C)[C@@]3(F)[C@@H](O)C[C@@]21C [Fludrocortisone Acetate] (concentration: 25 µM) | 0.932 ± 0.058 | 0.63 ± 0.033
O=C(O)CCCc1ccccc1 [Sodium Phenylbutyrate] (concentration: 25 µM) | 0.936 ± 0.024 | 1.05 ± 0.12
COC(=O)[C@@H]1CC2=CC(=O)CC[C@]2(C)[C@@]23O[C@@H]2C[C@@]2(C)[C@@H](CC[C@@]24CCC(=O)O4)[C@H]13 [Eplerenone] (concentration: 25 µM) | 1.19 ± 0.035 | 0.521 ± 0.06
CN(C)c1nc(N(C)C)nc(N(C)C)n1 [Altretamine] (concentration: 25 µM) | 0.945 ± 0.019 | 0.555 ± 0.077
CC(=O)O[C@H]1C(=O)[C@@]2(C)[C@H]([C@H](OC(=O)c3ccccc3)[C@]3(O)C[C@H](OC(=O)[C@H](O)[C@@H](NC(=O)c4ccccc4)c4ccccc4)C(C)=C1C3(C)C)[C@]1(OC(C)=O)CO[C@@H]1C[C@@H]2O [Paclitaxel (Taxol)] (concentration: 25 nM) | 1.07 ± 0.022 | 0.4 ± 0.048
CC(C)c1nc(N(C)S(C)(=O)=O)nc(-c2ccc(F)cc2)c1/C=C/[C@@H](O)C[C@@H](O)CC(=O)O [Rosuvastatin Calcium] (concentration: 25 µM) | 1.19 ± 0.041 | 0.689 ± 0.065
CC(=O)Nc1c(I)c(NC(C)=O)c(I)c(C(=O)O)c1I [Diatrizoate Meglumine] (concentration: 25 µM) | 0.99 ± 0.021 | 0.846 ± 0.085
CC(=O)CCCCn1c(=O)c2c(ncn2C)n(C)c1=O [Pentoxifylline] (concentration: 25 µM) | 0.977 ± 0.028 | 1.09 ± 0.12
Nc1ccn([C@@H]2CS[C@H](CO)O2)c(=O)n1 [Lamivudine] (concentration: 25 µM) | 0.995 ± 0.046 | 0.624 ± 0.13

Structure (SMILES) | mean cell size [1] | cell count [2]
Cc1ccccc1C(=O)Nc1ccc(C(=O)N2CCCC(O)c3cc(Cl)ccc32)c(C)c1 (stereo not given) [Tolvaptan] (concentration: 25 µM) | 0.951 ± 0.055 | 0.95 ± 0.028
Nc1c(CC(=O)O)cccc1C(=O)c1ccc(Br)cc1 [Bromfenac] (concentration: 25 µM) | 0.938 ± 0.018 | 1.05 ± 0.05
CN1CCN(C2=Nc3cc(Cl)ccc3Nc3ccccc32)CC1 [Clozapine] (concentration: 25 µM) | 0.966 ± 0.025 | 0.494 ± 0.17
O=C(O)[C@H]1/C(=C/CO)O[C@@H]2CC(=O)N21 [Clavulanate Potassium] (concentration: 25 µM) | 0.994 ± 0.011 | 0.787 ± 0.095
Nc1nc(Cl)nc2c1ncn2[C@H]1C[C@H](O)[C@@H](CO)O1 [Cladribine] (concentration: 250 nM) | 1.17 ± 0.034 | 0.268 ± 0.024
C#C[C@]1(O)CC[C@H]2[C@@H]3CCC4=CC(=O)CC[C@@H]4[C@H]3C(=C)C[C@@]21CC [Etonogestrel] (concentration: 25 µM) | 0.997 ± 0.025 | 0.557 ± 0.013
Cc1cc(C)cc(OCC2CNC(=O)O2)c1 (stereo not given) [Metaxalone] (concentration: 25 µM) | 0.998 ± 0.054 | 0.853 ± 0.17
c1ccc2c(c1)CCCC2C1=NCCN1 (stereo not given) [Tetrahydrozoline·HCl] (concentration: 25 µM) | 0.9443 ± 0.007 | 1.16 ± 0.094
NS(=O)(=O)c1cc(C2(O)NC(=O)c3ccccc32)ccc1Cl (stereo not given) [Chlorthalidone] (concentration: 25 µM) | 1.03 ± 0.028 | 0.918 ± 0.044
CN(CCOc1ccc(CC2SC(=O)NC2=O)cc1)c1ccccn1 (stereo not given) [Rosiglitazone] (concentration: 25 µM) | 0.996 ± 0.063 | 0.718 ± 0.069
COc1ccc2cc([C@H](C)C(=O)O)ccc2c1 [Naproxen] (concentration: 25 µM) | 0.941 ± 0.041 | 0.661 ± 0.1
CC[C@@H]1C(=O)OC[C@@H]1Cc1cncn1C [Pilocarpine·HCl] (concentration: 25 µM) | 0.97 ± 0.049 | 0.246 ± 0.11
O=C(CCCN1CC=C(n2c(=O)[nH]c3ccccc32)CC1)c1ccc(F)cc1 [Droperidol] (concentration: 25 µM) | 0.962 ± 0.032 | 0.812 ± 0.095
CCN(CC)CCCC(C)Nc1ccnc2cc(Cl)ccc12 (stereo not given) [Chloroquine Diphosphate] (concentration: 25 µM) | 0.947 ± 0.025 | 1.03 ± 0.099
CC(=O)O[C@]1(C(C)=O)CC[C@H]2[C@@H]3C[C@H](C)C4=CC(=O)CC[C@]4(C)[C@H]3CC[C@@]21C [Medroxyprogesterone Acetate] (concentration: 25 µM) | 0.956 ± 0.065 | 0.352 ± 0.042
O=C1CCc2ccc(OCCCCN3CCN(c4cccc(Cl)c4Cl)CC3)cc2N1 [Aripiprazole] (concentration: 25 µM) | 1.02 ± 0.037 | 0.89 ± 0.092
CC1CNc2c(cccc2S(=O)(=O)N[C@@H](CCCNC(=N)N)C(=O)N2CC[C@@H](C)C[C@@H]2C(=O)O)C1 (stereo not given in full) [Argatroban] (concentration: 25 µM) | 0.938 ± 0.025 | 0.702 ± 0.023
OC(CCN1CCCCC1)(c1ccccc1)C1CCCCC1 (stereo not given) [Trihexyphenidyl·HCl] (concentration: 25 µM) | 1.04 ± 0.031 | 1.05 ± 0.066
NCCCC(O)(P(=O)(O)O)P(=O)(O)O [Alendronate·Na Trihydrate] (concentration: 25 µM) | 0.927 ± 0.043 | 0.282 ± 0.11
O=C1Cc2cc(CCN3CCN(c4nsc5ccccc45)CC3)c(Cl)cc2N1 [Ziprasidone] (concentration: 25 µM) | 0.98 ± 0.062 | 0.838 ± 0.098
CC1COc2c(N3CCN(C)CC3)c(F)cc3c(=O)c(C(=O)O)cn1c23 (stereo not given) [Ofloxacin] (concentration: 25 µM) | 0.928 ± 0.011 | 0.989 ± 0.073
CN(C)CCc1c[nH]c2ccc(C[C@H]3COC(=O)N3)cc12 [Zolmitriptan] (concentration: 25 µM) | 0.996 ± 0.017 | 0.419 ± 0.11
CCCCc1oc2ccccc2c1C(=O)c1cc(I)c(OCCN(CC)CC)c(I)c1 [Amiodarone·HCl] (concentration: 2.5 µM) | 1.05 ± 0.018 | 0.616 ± 0.12
CC[C@H](C)[C@H](N)C1=N[C@H](C(=O)N[C@@H](CC(C)C)C(=O)N[C@H](CCC(=O)O)C(=O)N[C@H](C(=O)N[C@H]2CCCCNC(=O)[C@H](CC(N)=O)NC(=O)[C@@H](CC(=O)O)NC(=O)[C@H](Cc3cnc[nH]3)NC(=O)[C@@H](Cc3ccccc3)NC(=O)[C@H]([C@@H](C)CC)NC(=O)[C@@H](CCCN)NC2=O)[C@@H](C)CC)CS1 [Bacitracin] (concentration: 25 µM) | 0.977 ± 0.038 | 0.476 ± 0.09
COc1cc2nc(N3CCN(C(=O)C4CCCO4)CC3)nc(N)c2cc1OC (stereo not given) [Terazosin·HCl] (concentration: 25 µM) | 0.997 ± 0.047 | 0.607 ± 0.059
